# High-throughput results (PubChem)
# Pf Dd2 growth = Plasmodium falciparum Dd2 growth inhibition; P. falciparum Dd2 growth, SYBR Green, 72 h; Potency, µM (highest dose often 28.9 µM), without a hit: at the highest dose activity, negative = inhibition, most hits filed as inhibitors; hit rate 4.3% among 120,000; AID 1347417; active = well fitted inhibition curve with a large enough effect;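 note: plate controls were DMSO vehicle for no effect and reference drug for full effect; nearly all actives have a fitted effect of over 65% in size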
#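 Readout: SYBR Green fluorescence, 485 nm excitation, 535 nm emission, after ~16 h lysis at 37C. Before that, Dd2-infected red cells (2.5% hematocrit) grew 72 h with compound, 29 uM top final concentration.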
# The depositor's hits bear a star; i = inactive; [ ] = dose if it differs, or a comment. Many of the other results were omitted from the sample, so hits are more common in it than they were. Potency is the fitted concentration of half-maximal effect.
SMILES,Pf Dd2 growth
COc1ccc(NC(=O)Cn2nc(C(F)(F)F)c3c2CCCC3)cc1OC,-6.9%
Cc1nc2ccc(S(=O)(=O)NCC(=O)Nc3ccc(C)c(Cl)c3)cc2s1,i
CC(C)(C)CC(=O)Nc1nc2c(s1)C[C@@H]1[C@](C)(CO)[C@H](O)CC[C@@]1(C)[C@@H]2CC(=O)Nc1ccccc1,11.2µM*
COc1ccc(OC)c(NC(=O)c2cc3n(n2)CC(c2ccc4c(c2)OCO4)OC3)c1 (centres undefined),-14.0%
COc1ccc(-n2nc(C3CCN(Cc4ccc(N(C)C)cc4)CC3)[nH]c2=O)cc1,-2.6%
COc1ccc(-c2noc(-c3ccc(N4CCCOCC4)nc3)n2)cc1,i
C#CCN(C)Cc1nc(C2(O)CCN(C)CC2)cs1,1.5%[44.1 µM]
Cc1c(Cl)cccc1NC(=O)Cn1cc2c(n1)CCCC2,1.9%
CCN1c2cc(C(=O)NCc3ccc(C(C)C)cc3)ccc2C(=O)N2CCCCCC21 (centres undefined),11.2µM*
CCN1C(=O)CCN(S(=O)(=O)Cc2ccccc2F)CC12CCOCC2,6.9%
Cc1cccc(-n2ncc3c(N4CCCCCC4)ncnc32)c1,-3.1%
COc1ccccc1Nc1ncc2c(n1)CN([S+](=O)([O-])c1ccccc1)CCN2,9.3%[44.1 µM]
Cc1ccc(-n2c(/C=C/c3ccc(Br)s3)nc3ccccc3c2=O)cc1,10.3%
COc1cccc(-c2noc(-c3ccc(-c4cn[nH]c4)nc3)n2)c1OC,-23.2%
Cn1cc2c3c(cccc31)CN(C(=O)c1ccc(F)cc1Cl)CC2,i
COCC(=O)N1C[C@@H](COc2cccnc2)[C@H](c2ccncc2)C1,-3.5%
CC(C)(C)CC(=O)Nc1nc2c(s1)C[C@@H]1[C@](C)(CO)[C@H](O)CC[C@@]1(C)[C@@H]2CC(=O)O,-21.5%[44.1 µM]
COC(=O)[C@@H]1Cc2c([nH]c3ccccc23)[C@H]2C[C@H](NCCNC(C)=O)C[C@@H](c3ccc(C(F)(F)F)cc3)N21,-1.2%
COCCN1CC(CNc2nc(CCN)nc3sc(C)c(C)c23)CC1=O (centres undefined),-0.8%
COc1ccc(N2CCN(C3CCCN(CC(N)=O)C3)CC2)cc1 (centres undefined),-13.1%
Cc1ccc(C2Cn3nnc(C(=O)N4CCN(C(=O)c5ccncc5)CC4)c3CO2)cc1 (centres undefined),i
Fc1cccc(CN2CCC(Cc3nc(-c4ccccc4)n[nH]3)C2)c1 (centres undefined),3.55µM*
O=C(O)[C@@H]1CN(Cc2ccccc2)C[C@@H]1C(=O)N1CCN(c2ccccn2)CC1,-8.4%
NCc1cccc(-c2ccccc2F)c1,11.2µM*
Cc1nc([C@@H]2CN(C(=O)CCc3nc4ccccc4[nH]3)C[C@H]2C(N)=O)n[nH]1,16.9%
SMILES,Pf Dd2 growth
CCC(=O)N1CCc2c(C(=O)NCc3cc(C)ccc3C)cccc21,11.2µM*
COc1ccc(N2CC(C(=O)N3CCC(C(=O)NCCOc4ccccc4)C3)NC2=O)cc1 (centres undefined),16.3%
O=S(=O)(NC[C@H]1O[C@@H](CO)[C@@H](O)[C@H]1N1CCCC1)c1cccs1,-21.7%[44.1 µM]
Cc1cccc(C(=O)N2C(C(=O)NCc3ccccc3)COC23CCC(C)CC3)c1 (centres undefined),i
Cc1ncc(CO)c(CN2CCCC23Cc2ccccc2CNC3=O)c1O (centres undefined),0.2%
CCN(CC)S(=O)(=O)c1cccc(C(=O)Nc2ccccc2C(=O)Nc2ccc(Cl)cc2)c1,10µM*
CC(NC(=O)c1sc2cccc(F)c2c1Cl)c1nncn1C (centres undefined),15.2%
Cc1ccc(CN2CCC3(CC2)NC(=O)c2ccccc2O3)cc1,-3.6%[44.1 µM]
Cc1cnc(CC2CCN(C(=O)CC3CCCC3)CC2)n1Cc1ccc(F)cc1,3.16µM*
O=Cc1cccc(-c2ccccc2F)c1,1.7%[76.6 µM]
CCc1ccc2c(c1)c(=O)c(S(=O)(=O)c1ccccc1)cn2CC(=O)Nc1ccc(OC)cc1,-18.7%
CSCCNC(=O)C1CN(c2ccc(F)cc2)C(=O)N1 (centres undefined),0.8%[44.1 µM]
COc1cc(OC)c(NC(=O)c2cc3c(s2)-c2ccc(Cl)cc2SC3)cc1Cl,24.0%
CCCC1=Nc2cc(C(=O)NCCc3ccc(OCC)cc3)ccc2Sc2ccccc21,-28.9%
Cc1ccn2c(Nc3ccccc3C)c(-c3ccc(N4CCOCC4)cc3)nc2c1,6.31µM*
CSc1cccc(NC(=O)Cn2cnc(S(=O)(=O)N3CCCC3)c2)c1,i
O=C(CSc1nccn1-c1cccc(Cl)c1)Nc1cccc(C(F)(F)F)c1,i
CCOc1ccc(NC(=O)CCn2c(-c3ccc(F)cc3)cc(C(C)=O)c2C)cc1,i
COc1cccc(C(=O)N2CCC(c3nn(C)c(=O)[nH]3)CC2)c1,-1.2%[44.1 µM]
CC(C)CN1C(=O)c2cccn2CC1CNC(=O)CCc1nc2ccccc2s1 (centres undefined),i
CCn1ccc(C(=O)NCC2Cn3cccc3C(=O)N2CC(C)C)n1 (centres undefined),-18.6%
O=C1CCN(Cc2cccc(F)c2)CCCC(c2nc(-c3cccnc3)no2)CCN1 (centres undefined),-16.5%
Cc1ccc(C)c(Cn2c3ccccc3c3cnn(CC(=O)NCC(C)c4ccccc4)c(=O)c32)c1 (centres undefined),17.5%
COC1C(=O)N(c2cccc(F)c2)C12CCN(C(=O)CCc1c[nH]c3ccccc13)CC2 (centres undefined),7.94µM*
COc1ccc(-c2nnc(SCC(=O)NC3CCCCC3)nc2-c2ccc(OC)cc2)cc1,39.1%
SMILES,Pf Dd2 growth
COCCNc1nc(-c2c(C)noc2C)cc2cc(CO)oc12,-10.0%[44.1 µM]
Cc1nc(N2CCCC2)c2c(C(=O)Nc3cccc(Cl)c3)c(C)oc2n1,i
CN1c2cc(C(=O)N3CCN(c4ccccc4Cl)CC3)ccc2C(=O)N2CCCCC21 (centres undefined),6.31µM*
O=S1(=O)CCC(S(=O)(=O)NC2CCCCC2)C1 (centres undefined),-3.6%
O=C(c1ccc2c(c1)N(Cc1ccc(Cl)cc1)C(=O)c1ccccc1S2(=O)=O)N1CCOCC1,-6.3%
CNC(=O)N1CCC(C2CCN(C(=O)c3nccn3C)C2)CC1 (centres undefined),6.9%
CCn1c(-c2ccccc2)nn(CC(=O)NCCc2noc(C3CC3)n2)c1=O,2.2%
COCc1cc(CNC(=O)CC(c2ccccc2)c2ccccc2Cl)[nH]n1 (centres undefined),5.6%
CCN(C(=O)c1cnc(-c2cccs2)[nH]c1=O)C1CCS(=O)(=O)C1 (centres undefined),3.1%
COc1ccc(N2CC(C(=O)N3CCC(C(=O)NCC4CC4)C3)NC2=O)cc1 (centres undefined),8.1%
c1cncc(-c2nc3c(c(NCc4ccccc4-n4ccnc4)n2)CNC3)c1,i
COc1ccc(OCC2(C)COc3ccc(C(=O)NCC4CCOCC4)cc3N2)cc1 (centres undefined),-10.8%[44.1 µM]
Cc1ccc(-c2cc3c(=O)n(CCNC(=O)c4ccc(F)cc4)ccn3n2)c(C)c1,2.82µM*
